# Hits are enriched below; roughly 10% of the tested compounds scored in any of these assays.
# CCT modulator: changes cytosolic chaperonin activity; purified chaperonin ATPase assay, HTRF ADP detection, 30 min; activity change, % (concentration not given with the values), hits read low; 360,000 compounds, 0.3% hits; in the data active means activity change below about -30%
#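 Enzyme 40 or 20 nM (batch-dependent) in Tris pH 7.4/KCl/MgCl2/DTT; cpd 76 uM single point; ATP 10 uM; 30 min 37 °C; Transcreener ADP HTRF detection, 30 min RT; ratio 665/615.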
# VDR inhibitor: inhibitors of human vitamin D receptor; VDR-SRC2-3 peptide fluorescence polarization, 2 h; P11473; 400,000 compounds, 0.93% hits; Potency, µM, inactives show max response, negative = inhibition, actives largely listed as inhibitors; further: potency means the concentration at half of the fitted maximal effect
#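 FP read-out; VDR + SRC2-3 coactivator peptide; 23 nl compound by pintool; 2 h RT incubation; reagents held at 4 deg C, protected from light.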
# G9a block: inhibitors of human histone lysine methyltransferase G9a | G9a H3K9 monomethylation, AlphaScreen, 2 h | 350,000 compounds, 8.8% hits | Q96KQ7 | Potency, µM (titrated, usually from 102 µM), for the others: at the top dose activity, negative = inhibition, usual class: inhibitors; further: potency means the concentration at half of the fitted maximal effect; nearly all actives have a fitted effect of over 75% in size
# Target sequence (Q96KQ7 913-1193 limits assumed): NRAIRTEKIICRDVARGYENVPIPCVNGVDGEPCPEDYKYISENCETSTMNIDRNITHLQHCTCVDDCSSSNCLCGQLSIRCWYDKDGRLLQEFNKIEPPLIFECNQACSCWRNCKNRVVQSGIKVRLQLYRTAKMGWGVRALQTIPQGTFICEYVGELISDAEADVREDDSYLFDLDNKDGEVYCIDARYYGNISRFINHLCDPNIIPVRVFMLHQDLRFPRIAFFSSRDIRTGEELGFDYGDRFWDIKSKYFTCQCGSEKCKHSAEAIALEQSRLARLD
#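 Chemiluminescent proximity detection of H3K9 monomethylation, read after 10 min bead incubation in the dark. Reaction: 20 nM G9a, 500 nM biotin-H3K9 peptide, 20 uM SAM cofactor, 2 h, room temperature, following 15 min enzyme-compound preincubation.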
# PLK1 PBD inh: inhibitors of human PLK1 polo-box domain binding. P53350. Plk1 PBD binding of FITC phosphopeptide, fluorescence polarization. Potency, µM, without a hit: max response, negative = inhibition, hits mostly inhibitors. 360,000 compounds, 2.8% hits. AID 720504; further: potency means the concentration at half of the fitted maximal effect; series mostly up to about 57 µM; nearly all actives have a fitted effect of over 65% in size
# Sfp PPTase inh: blocks B. subtilis Sfp PPTase activity; Potency, µM, without a hit: largest response in the series, negative = inhibition, usual class: inhibitors; Biochemical Sfp PPTase activity, qHTS; AID 1490; 310,000 compounds, 3.5% hits;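 further: the enzyme is Sfp with the accession as filed and its product quenches rhodamine fluorescence; potency means the concentration at half of the fitted maximal effect; 0% = enzyme reaction without inhibitor and -100% = no enzyme wells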
#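 Sfp 15 nM + cpd, 15 min RT; start w/ rhodamine-CoA 5 uM, BHQ-2-YbbR 12.5 uM (final); 50 mM Hepes pH 7.6, 10 mM MgCl2, 0.01% NP-40, 0.01% BSA; read 525/598 nm at 0 and 30 min.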
# Mm-Cpn inhibitor: blocks the Methanococcus maripaludis chaperonin Mm-Cpn | purified Mm-Cpn ATPase, ADP Transcreener TR-FRET | Potency, µM (doses to about 76.9 µM), without a hit: at the highest dose activity, negative = inhibition, most hits filed as inhibitors | 330,000 compounds, 0.031% hits | AID 504842; further: potency means the concentration at half of the fitted maximal effect; nearly all actives have a fitted effect of over 80% in size
#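 Eu-cryptate anti-ADP/ADP-d2 competition gives a ratio inversely related to ADP. Enzyme at 25 nM was pre-exposed to compound for 10 min, then given 10 uM ATP for 30 min, 37°C throughout.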
# * = called active by the depositor; u = inconclusive; x = no result shown; ! = a repeat was not active; [ ] = remark or other dose. Unless noted, the call rests on the fitted dose curve; in most records, active means well fitted curve in the direction sought with a large enough effect; inconclusive means small, poorly fitted or top-dose-only effect, or another doubt; inactive means no such curve, though single readings can be large; an effect the other way counts as inactive or inconclusive. Unless noted, on the % scale 0 is the no-effect control and ±100 the full control effect.
SMILES,CCT modulator,VDR inhibitor,G9a block,PLK1 PBD inh,Sfp PPTase inh,Mm-Cpn inhibitor
NCc1cccnc1,x,3%,2%[12.7 µM],x,5%,x
Cc1ccc(CN2CCN(Cc3ccccc3)CC2)cc1,-5,1%,x,-16%,7%,5%
CCOc1ccc(/C=C/c2nc(C#N)c(NCc3ccccc3)o2)cc1,x,1%,u,x,x,x
O=C1C=CC(=O)C(Cl)=C1,x,25µM*,0.71µM*,x,4µM*,x
Clc1cccc(CN2CCCCC2c2cccnc2)c1 (configuration not stated),0,10%,56µM*,-3%,50µM*,-2%
COc1ccc(N2CCN(CCCNC(=O)c3cnn(-c4ccc(F)cc4)c3-n3cccc3)CC2)cc1,x,1%,13µM*,x,x,x
COC(=O)[C@@H]1[C@@H](O)[C@@]2(O)c3c(OC)cc(OC)cc3O[C@@]2(c2ccc(OC)cc2)[C@H]1c1ccccc1,x,x,x,x,10%,x
CCOC(=O)[C@]12Cc3c(cc(OC)c(OC)c3OC)[C@H]1N(C1CCCCC1)C(=O)c1ccccc12,0,x,x,9.5µM*,x,x
CN1CCN(c2ccc3ccccc3n2)CC1,x,x,u,x,1%,x
O=C(/C=C/c1ccc(Cl)cc1)NC(=S)N1C[C@H]2C[C@H](C1)c1cccc(=O)n1C2,-2,12%,18µM*,-10%,-14%,3%
Nc1ccccc1Nc1ccc([N+](=O)[O-])cc1[N+](=O)[O-],1,4%,89µM*,2%,5%,0%
CC1(C)OC(c2ccccc2)=C/C(=C/C=C2C(=O)NC(=O)NC2=O)O1,-1,-8%,35µM*,27%,-29%,-1%
O=[N+]([O-])c1ccc(Cl)c([N+](=O)[O-])c1,0,-12%,-34%[59 µM],-25%,x,-4%
COc1ccc(OCC(=O)N2CCN(CC3CC4C=CC3C4)CC2)cc1 (configuration not stated),-18,8%,18µM*,-7%,-23%,0%
COC(=O)C(O)(c1ccc(N(C)C(=O)c2cccs2)cc1)C(F)(F)F (configuration not stated),-2,50µM*,-7%,24µM*,-8%,3%
O=C1NC(=O)C(Sc2ccccc2[N+](=O)[O-])C(=O)N1,-1,40µM*,2.8µM*,3µM*,20µM*,-6%
COC(=O)C(O)(c1ccc(NC(=O)Oc2ccccc2)cc1)C(F)(F)F (configuration not stated),-1,-19%,12%[59 µM],u,8%,1%
COc1ccc(C(=O)NC(=S)N2C[C@H]3C[C@H](C2)c2cccc(=O)n2C3)cc1,0,-8%,25µM*,-27%,u,-1%
CCC(C)N1C(=O)/C(=C\c2cc3c4c(c2)CCCN4CCC3)C(=O)NC1=S (configuration not stated),-4,u,45µM*,0.95µM*,u,-1%
NC(CO)Cc1ccccc1 (configuration not stated),x,6%,-2%[2.33 µM],x,9%,x
Cc1ccc(-c2nc3ccccc3c(=O)n2-c2ccccn2)cc1,-1,4%,21%[59 µM],6%,4%,0%
O=C1C2CCCN2C(c2cccnc2)N1c1ccc(Cl)cc1 (configuration not stated),0,0%,-25%,-6%,12%,-1%
O=C(Nc1ccc2nc(-c3cccs3)c(-c3cccs3)nc2c1)N1CCCCC1,x,32%,x,x,x,x
CC(C)(C)C(=O)N1Cc2cc(N3CCCCC3)ccc2-n2nncc2C1,1,x,x,-2%,x,x
c1ccc(CN2CCN(Cc3ccc4ccccc4c3)CC2)cc1,0,2%,1.4µM*,-11%,-36%,-1%
CCOc1ccc(C2CC(c3c(O)n(C)c(=O)n(C)c3=O)=NN2)cc1 (configuration not stated),-3,-9%,u,-4%,-7%,1%
CCn1c(-c2nn(-c3ccccc3)ccc2=O)n[nH]c1=S,0,3%,-126%[59 µM],-16%,56µM*,1%
CCOC(=O)[C@]12Cc3cc(Cl)ccc3[C@H]1N(Cc1ccccc1)C(=O)c1ccccc12,2,-4%,x,-5%,x,x
CC(C)CC(N)C1(c2ccc(Cl)cc2)CCC1 (configuration not stated),x,x,x,x,13%,x
CC(C)n1cnc2c(C(=O)N[C@H]3CN4CCC3CC4)cc(Cl)cc21,x,-23%,28%[59 µM],x,-5%,x

# Bioassay records from PubChem BioAssay.
